Results on seven sequences are retold here after publication PMC7862700, “An all-to-all approach to the identification of sequence-specific readers for epigenetic DNA modifications on cytosine”.

What all share (assay): DAPPL (digital affinity profiling via proximity ligation, sequencing); 10 mM Tris-HCl pH 7.5, 50 mM NaCl, 1 mM DTT, 4% glycerol, room temperature, 30 min; GST-TFs on glutathione beads, 16-mer random dsDNA library, 0.1% formaldehyde crosslink after washing; high values mean tight binding
One experiment deals with T1, FEV (Homo sapiens, UniProt Q99581 1-238).
T1 sequence: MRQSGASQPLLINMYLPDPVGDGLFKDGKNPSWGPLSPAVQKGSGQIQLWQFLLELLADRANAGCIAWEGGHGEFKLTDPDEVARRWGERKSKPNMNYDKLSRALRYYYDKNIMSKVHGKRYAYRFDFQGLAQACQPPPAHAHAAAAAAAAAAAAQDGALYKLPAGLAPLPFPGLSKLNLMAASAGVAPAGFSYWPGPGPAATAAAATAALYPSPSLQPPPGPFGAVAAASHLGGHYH
The following applies: protein: recombinant; tags: N-terminal GST; dsDNA, one strand shown. In a few lines: (§1)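 Yeast served to express human transcription factors as GST fusions, which were then captured on glutathione beads and labelled with DNA barcodes. Pooled with a tag-only sample, they were incubated with 200 nmole of a 16-mer random double-stranded DNA library for 30 min at room temperature in Tris/NaCl/DTT/glycerol buffer, washed, crosslinked with 0.1% formaldehyde, ligated by proximity, amplified by PCR and sequenced. Dividing each hexamer's read frequency for a factor by its frequency for the tag-only sample gives the binding signal.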

For another experiment, the target named is ETV5 (Homo sapiens, UniProt P41161 1-510). The following applies: protein: recombinant; tags: N-terminal GST; dsDNA, one strand shown. In a few lines:
as §1

A further experiment addresses HSF1 (Homo sapiens, UniProt Q00613 1-529). The following applies: protein: recombinant; tags: N-terminal GST; chain copies: 3; dsDNA, one strand shown. In a few lines: as §1
The target in another experiment is T2, SPIC (Homo sapiens, UniProt Q8N5J4 1-248).
T2 sequence: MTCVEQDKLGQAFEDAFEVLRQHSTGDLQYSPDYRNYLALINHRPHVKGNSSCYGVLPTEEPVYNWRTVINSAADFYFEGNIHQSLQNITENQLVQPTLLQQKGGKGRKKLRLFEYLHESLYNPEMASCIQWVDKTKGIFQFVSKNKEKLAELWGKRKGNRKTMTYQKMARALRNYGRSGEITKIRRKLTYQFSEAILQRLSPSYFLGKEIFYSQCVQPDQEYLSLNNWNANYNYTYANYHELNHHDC
The following applies: protein: recombinant; tags: N-terminal GST; dsDNA, one strand shown. In a few lines: as §1

The next experiment deals with ELF4 (Homo sapiens, UniProt Q99607 1-663). The following applies: protein: recombinant; tags: N-terminal GST; dsDNA, one strand shown. The method in brief: as §1
ELF4, sequence (Q99607 whole entry): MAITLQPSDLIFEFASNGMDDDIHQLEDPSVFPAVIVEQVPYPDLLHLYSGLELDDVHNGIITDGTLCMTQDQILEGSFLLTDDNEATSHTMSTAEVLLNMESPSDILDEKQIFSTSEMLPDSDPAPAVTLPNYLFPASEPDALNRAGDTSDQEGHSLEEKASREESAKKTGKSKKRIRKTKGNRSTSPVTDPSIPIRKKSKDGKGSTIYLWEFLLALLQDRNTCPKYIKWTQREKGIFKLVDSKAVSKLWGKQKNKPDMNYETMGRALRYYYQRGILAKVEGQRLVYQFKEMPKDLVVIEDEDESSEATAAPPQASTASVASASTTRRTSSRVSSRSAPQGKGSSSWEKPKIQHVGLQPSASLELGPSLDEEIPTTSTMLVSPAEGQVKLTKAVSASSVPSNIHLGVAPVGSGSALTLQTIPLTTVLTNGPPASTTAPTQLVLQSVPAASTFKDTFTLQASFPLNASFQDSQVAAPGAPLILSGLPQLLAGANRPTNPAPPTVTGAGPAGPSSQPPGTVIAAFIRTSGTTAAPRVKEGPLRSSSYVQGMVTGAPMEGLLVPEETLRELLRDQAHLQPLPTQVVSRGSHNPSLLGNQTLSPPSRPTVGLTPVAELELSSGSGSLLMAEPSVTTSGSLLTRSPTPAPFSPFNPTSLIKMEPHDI
The target in another experiment is T3, ELK4 (Homo sapiens, UniProt P28324-2 1-405).
T3 sequence: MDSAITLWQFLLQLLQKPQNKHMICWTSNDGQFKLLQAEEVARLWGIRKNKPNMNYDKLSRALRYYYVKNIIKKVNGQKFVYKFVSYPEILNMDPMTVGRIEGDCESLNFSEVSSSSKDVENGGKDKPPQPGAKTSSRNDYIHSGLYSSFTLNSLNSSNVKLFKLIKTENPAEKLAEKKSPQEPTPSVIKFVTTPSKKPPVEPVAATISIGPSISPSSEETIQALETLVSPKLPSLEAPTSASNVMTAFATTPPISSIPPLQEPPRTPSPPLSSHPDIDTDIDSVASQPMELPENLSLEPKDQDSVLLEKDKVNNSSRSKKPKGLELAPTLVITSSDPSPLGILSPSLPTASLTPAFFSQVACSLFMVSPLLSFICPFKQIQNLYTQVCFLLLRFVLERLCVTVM
The following applies: protein: recombinant; tags: N-terminal GST; dsDNA, one strand shown. The method in brief:
as §1

A further experiment concerns the target T4, ETV2 (Homo sapiens, UniProt O00321 1-342).
T4 sequence: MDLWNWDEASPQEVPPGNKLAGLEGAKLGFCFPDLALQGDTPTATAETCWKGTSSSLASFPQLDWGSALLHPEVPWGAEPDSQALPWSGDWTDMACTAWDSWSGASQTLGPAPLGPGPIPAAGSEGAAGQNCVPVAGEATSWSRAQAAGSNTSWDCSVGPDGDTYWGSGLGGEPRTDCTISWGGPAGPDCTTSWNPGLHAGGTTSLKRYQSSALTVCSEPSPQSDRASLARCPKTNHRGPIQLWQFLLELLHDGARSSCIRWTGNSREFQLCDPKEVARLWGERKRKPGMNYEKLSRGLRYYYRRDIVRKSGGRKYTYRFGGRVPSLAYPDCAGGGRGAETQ
The following applies: protein: recombinant; tags: N-terminal GST; dsDNA, one strand shown. In a few lines:
as §1

The target of another experiment is T5, ELF3 (Homo sapiens, UniProt P78545 1-371).
T5 sequence: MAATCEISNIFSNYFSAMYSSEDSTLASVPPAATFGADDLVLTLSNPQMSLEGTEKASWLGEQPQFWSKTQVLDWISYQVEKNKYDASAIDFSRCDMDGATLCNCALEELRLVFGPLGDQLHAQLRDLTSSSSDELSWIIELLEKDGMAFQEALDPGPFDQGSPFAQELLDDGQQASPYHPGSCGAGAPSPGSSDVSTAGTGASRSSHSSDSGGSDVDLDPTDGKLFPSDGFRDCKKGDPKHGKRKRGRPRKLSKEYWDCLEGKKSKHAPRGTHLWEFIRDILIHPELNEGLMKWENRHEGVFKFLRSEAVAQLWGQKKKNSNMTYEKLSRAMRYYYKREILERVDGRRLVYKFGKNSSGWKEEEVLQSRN
The following applies: protein: recombinant; tags: N-terminal GST; dsDNA, one strand shown. In a few lines: as §1

The target in another experiment is CRX (Homo sapiens, UniProt O43186 1-299). The following applies: protein: recombinant; tags: N-terminal GST; dsDNA, one strand shown. The method in brief: as §1
CRX, sequence (O43186 whole entry): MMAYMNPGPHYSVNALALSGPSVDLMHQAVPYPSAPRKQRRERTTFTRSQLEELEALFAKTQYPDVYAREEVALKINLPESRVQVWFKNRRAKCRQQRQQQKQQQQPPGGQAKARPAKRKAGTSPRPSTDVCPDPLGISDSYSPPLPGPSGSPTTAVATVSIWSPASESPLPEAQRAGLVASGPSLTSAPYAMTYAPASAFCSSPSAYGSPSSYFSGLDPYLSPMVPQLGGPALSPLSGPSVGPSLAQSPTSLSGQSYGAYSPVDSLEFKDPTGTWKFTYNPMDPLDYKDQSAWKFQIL
The next experiment addresses ETV1 (Homo sapiens, UniProt P50549 1-477). The following applies: protein: recombinant; tags: N-terminal GST; dsDNA, one strand shown. The method in brief:
as §1

ETV5, sequence (P41161 whole entry): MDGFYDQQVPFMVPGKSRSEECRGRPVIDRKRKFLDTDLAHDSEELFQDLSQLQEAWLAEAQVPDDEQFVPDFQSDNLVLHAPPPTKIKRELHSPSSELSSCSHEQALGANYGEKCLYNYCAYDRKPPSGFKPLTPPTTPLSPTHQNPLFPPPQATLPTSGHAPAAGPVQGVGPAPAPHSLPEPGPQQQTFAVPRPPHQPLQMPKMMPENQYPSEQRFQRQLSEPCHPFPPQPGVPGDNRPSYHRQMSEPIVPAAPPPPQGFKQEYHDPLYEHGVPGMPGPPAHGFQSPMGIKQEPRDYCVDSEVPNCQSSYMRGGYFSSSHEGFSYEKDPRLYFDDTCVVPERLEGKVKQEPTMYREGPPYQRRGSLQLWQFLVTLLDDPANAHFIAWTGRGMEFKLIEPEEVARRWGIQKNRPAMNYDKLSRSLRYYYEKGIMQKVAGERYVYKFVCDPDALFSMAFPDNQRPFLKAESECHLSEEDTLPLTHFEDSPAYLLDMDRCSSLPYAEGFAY
ETV1, sequence (P50549 whole entry): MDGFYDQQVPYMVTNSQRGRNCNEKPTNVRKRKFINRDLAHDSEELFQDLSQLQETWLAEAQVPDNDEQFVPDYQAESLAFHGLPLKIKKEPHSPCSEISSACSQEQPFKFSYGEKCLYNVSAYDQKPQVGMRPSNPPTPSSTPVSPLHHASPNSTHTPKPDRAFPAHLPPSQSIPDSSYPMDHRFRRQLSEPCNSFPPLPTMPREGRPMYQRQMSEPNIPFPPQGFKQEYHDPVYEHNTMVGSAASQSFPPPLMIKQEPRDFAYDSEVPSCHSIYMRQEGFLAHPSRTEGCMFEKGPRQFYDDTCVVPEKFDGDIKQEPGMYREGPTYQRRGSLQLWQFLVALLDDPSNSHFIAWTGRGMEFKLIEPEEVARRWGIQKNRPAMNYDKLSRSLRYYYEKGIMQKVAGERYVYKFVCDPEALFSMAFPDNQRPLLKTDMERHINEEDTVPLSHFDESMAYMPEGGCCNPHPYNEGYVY
HSF1, sequence (Q00613 whole entry): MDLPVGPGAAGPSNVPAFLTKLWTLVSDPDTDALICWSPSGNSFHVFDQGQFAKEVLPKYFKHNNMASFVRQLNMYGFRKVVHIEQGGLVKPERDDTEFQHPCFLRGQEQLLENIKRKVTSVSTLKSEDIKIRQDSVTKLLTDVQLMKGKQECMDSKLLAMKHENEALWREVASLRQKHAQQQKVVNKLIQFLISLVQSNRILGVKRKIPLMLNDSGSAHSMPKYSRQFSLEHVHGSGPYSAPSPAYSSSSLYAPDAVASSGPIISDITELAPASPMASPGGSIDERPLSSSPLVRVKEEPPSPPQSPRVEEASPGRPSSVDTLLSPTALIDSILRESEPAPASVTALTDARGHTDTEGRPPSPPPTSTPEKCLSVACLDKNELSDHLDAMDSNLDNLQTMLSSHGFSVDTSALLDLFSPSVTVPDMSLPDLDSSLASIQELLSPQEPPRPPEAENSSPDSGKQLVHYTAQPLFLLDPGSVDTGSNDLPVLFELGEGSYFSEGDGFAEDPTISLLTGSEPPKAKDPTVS

Regarding CGATTC, the binding signal is 1.06 fold enrichment (6-mer frequency, TF over GST control) in the experiment with FEV; 1.19 fold enrichment (6-mer frequency, TF over GST control) with ETV5; 1.35 fold enrichment (6-mer frequency, TF over GST control) in the experiment with HSF1; 1.18 fold enrichment (6-mer frequency, TF over GST control) with SPIC; 1.24 fold enrichment (6-mer frequency, TF over GST control) with ELF4; 1.28 fold enrichment (6-mer frequency, TF over GST control) with ELK4. In addition, the binding signal with ETV2 is 1.06 fold enrichment (6-mer frequency, TF over GST control); in the experiment with ELF3, 1.22 fold enrichment (6-mer frequency, TF over GST control); with CRX, 1.09 fold enrichment (6-mer frequency, TF over GST control); in the experiment with ETV1, 1.25 fold enrichment (6-mer frequency, TF over GST control).

As to ATTATT, the binding signal is 1.15 fold enrichment (6-mer frequency, TF over GST control) with FEV; 1.17 fold enrichment (6-mer frequency, TF over GST control) in the experiment with ETV5; 1.8 fold enrichment (6-mer frequency, TF over GST control) with HSF1; 1.2 fold enrichment (6-mer frequency, TF over GST control) with SPIC; 1.24 fold enrichment (6-mer frequency, TF over GST control) with ELF4; 1.23 fold enrichment (6-mer frequency, TF over GST control) with ELK4. In addition, the binding signal is 1.11 fold enrichment (6-mer frequency, TF over GST control) with ETV2; 1.1 fold enrichment (6-mer frequency, TF over GST control) with ELF3; 2.37 fold enrichment (6-mer frequency, TF over GST control) with CRX; 1.29 fold enrichment (6-mer frequency, TF over GST control) in the experiment with ETV1.

CTCTCG: the binding signal with FEV was 1.3 fold enrichment (6-mer frequency, TF over GST control); with ETV5, 1.32 fold enrichment (6-mer frequency, TF over GST control); with HSF1 it was 1.99 fold enrichment (6-mer frequency, TF over GST control); in the experiment with SPIC, 1.3 fold enrichment (6-mer frequency, TF over GST control); with ELF4, 1.45 fold enrichment (6-mer frequency, TF over GST control); in the experiment with ELK4 it was 1.41 fold enrichment (6-mer frequency, TF over GST control). Moreover, the binding signal was 1.73 fold enrichment (6-mer frequency, TF over GST control) with ETV2; 1.65 fold enrichment (6-mer frequency, TF over GST control) in the experiment with ELF3; 1.32 fold enrichment (6-mer frequency, TF over GST control) with CRX; 1.47 fold enrichment (6-mer frequency, TF over GST control) in the experiment with ETV1.

For TTTGCG, the binding signal with FEV is 1.13 fold enrichment (6-mer frequency, TF over GST control); with ETV5, 1.29 fold enrichment (6-mer frequency, TF over GST control); in the experiment with HSF1, 1.3 fold enrichment (6-mer frequency, TF over GST control); in the experiment with SPIC, 1.37 fold enrichment (6-mer frequency, TF over GST control); with ELF4, 1.21 fold enrichment (6-mer frequency, TF over GST control); in the experiment with ELK4, 1.03 fold enrichment (6-mer frequency, TF over GST control). Further, the binding signal is 1.13 fold enrichment (6-mer frequency, TF over GST control) with ETV2; 1.3 fold enrichment (6-mer frequency, TF over GST control) with ELF3; 1.31 fold enrichment (6-mer frequency, TF over GST control) with CRX; 1.34 fold enrichment (6-mer frequency, TF over GST control) with ETV1.

For AAACCT, the binding signal with FEV is 1.08 fold enrichment (6-mer frequency, TF over GST control); in the experiment with ETV5, 1.13 fold enrichment (6-mer frequency, TF over GST control); with HSF1, 1.15 fold enrichment (6-mer frequency, TF over GST control); with SPIC, 1.09 fold enrichment (6-mer frequency, TF over GST control); with ELF4, 1.16 fold enrichment (6-mer frequency, TF over GST control); in the experiment with ELK4, 1.2 fold enrichment (6-mer frequency, TF over GST control). Besides, the binding signal was 1.19 fold enrichment (6-mer frequency, TF over GST control) in the experiment with ETV2; 1.19 fold enrichment (6-mer frequency, TF over GST control) with ELF3; 1.24 fold enrichment (6-mer frequency, TF over GST control) in the experiment with CRX; 1.15 fold enrichment (6-mer frequency, TF over GST control) with ETV1.

As to AACTTA, the binding signal with FEV is 1.2 fold enrichment (6-mer frequency, TF over GST control); with ETV5 it was 1.23 fold enrichment (6-mer frequency, TF over GST control); with HSF1 it was 1.41 fold enrichment (6-mer frequency, TF over GST control); with SPIC it was 1.27 fold enrichment (6-mer frequency, TF over GST control); in the experiment with ELF4 it was 1.19 fold enrichment (6-mer frequency, TF over GST control); with ELK4 it was 1.22 fold enrichment (6-mer frequency, TF over GST control). Also, the binding signal with ETV2 was 1.08 fold enrichment (6-mer frequency, TF over GST control); in the experiment with ELF3, 1.12 fold enrichment (6-mer frequency, TF over GST control); in the experiment with CRX it was 1.72 fold enrichment (6-mer frequency, TF over GST control); with ETV1, 1.22 fold enrichment (6-mer frequency, TF over GST control).

Consider TTGTTC, for which the binding signal in the experiment with FEV was 1.43 fold enrichment (6-mer frequency, TF over GST control); with ETV5, 1.48 fold enrichment (6-mer frequency, TF over GST control); with HSF1 it was 1.89 fold enrichment (6-mer frequency, TF over GST control); with SPIC, 1.48 fold enrichment (6-mer frequency, TF over GST control); with ELF4 it was 1.37 fold enrichment (6-mer frequency, TF over GST control); in the experiment with ELK4, 1.48 fold enrichment (6-mer frequency, TF over GST control). The binding signal with ETV2 was 1.48 fold enrichment (6-mer frequency, TF over GST control); in the experiment with ELF3, 1.33 fold enrichment (6-mer frequency, TF over GST control); in the experiment with CRX, 1.43 fold enrichment (6-mer frequency, TF over GST control); in the experiment with ETV1, 1.49 fold enrichment (6-mer frequency, TF over GST control).
